For some of these results: Potency and affinity values are given separately. Active and inactive are the calls of the source. Rule as the data show it, unless noted: active = inhibition above about 80%; inactive = the rest.

Test [1] in a line: drug combination toxicity in non-malignant astrocytes – cell-based, BGB or cisplatin IC20 combos, cytotoxicity control for chromothriptic childhood tumor combination screen (AID 1671460).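 Also: cells exposed to compounds for 96 hours before viability readout; 0% = vehicle and 100% = killing control.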 To be noted: Human astrocytes, viability inhibition, drug combinations; measured here: combo with cisplatin IC20; at 0.5 µM; stronger effect = higher value.
The nature of test [2]: BT084 cell growth, single and combined drugs, ICGC_MB145, cisplatin and BGB IC40 combos (AID 1671461).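 Also: cells exposed to drugs for 96 hours; 0% = vehicle DMSO and 100% = high DMSO full killing control.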 As to conditions: BT084 medulloblastoma cells, drug combinations, stronger effect = higher value.
Test [3] in a line: RCMB18 cell growth, single agent and combined, cisplatin and BGB IC40 combos (AID 1671462).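 Also: cells exposed to compound for four days.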 As to conditions: RCMB18 medulloblastoma cells, stronger effect = higher value.
A short description of test [4]: CRL1545 cell growth, single agent and combined, cisplatin and BGB IC20 combos (AID 1671464).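 Also: cells exposed to compound for 96 hours before readout; 0% = vehicle DMSO and 100% = high DMSO killing control.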 As to conditions: CRL1545 osteosarcoma cells, stronger effect = higher value.
Test [5] can be described thus: blockers of polyQ-driven CASP3 activation – cell-based (AID 1583). To be noted: polyglutamine-induced caspase-3 activation, cell assay; stronger effect = higher value;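 tested at 10 µM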.
Test [6] can be described thus: yeast 75Q aggregation reduction – 75Q-TubU reporter (AID 1593). As to conditions: Yeast 75Q polyglutamine aggregation reporter.
The nature of test [7]: restoration of touch response, mutant HTT neurons – whole organism, C. elegans mechanosensory neurons, N-terminal huntingtin (AID 1599). To be noted: C. elegans polyQ-huntingtin mechanosensory neurons, stronger effect = higher value.
A short description of test [8]: blockers of cytochrome c efflux from mitochondria – biochemical, purified mitochondria (AID 1603).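 Also: mouse liver mitochondria challenged with calcium chloride; signal normalized to the plate average as 100%.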 To be noted: stronger effect = lower value.
Test [9] can be described thus: polyglutamine aggregate formation blockers (AID 1604). To be noted: polyglutamine-induced protein aggregation inhibition assay; stronger effect = higher value; tested at 2.5 µM.
A short description of test [10]: glutamate transport activators, MN-1 cells, MN-1 cell line (AID 1612).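 Also: tested at 1 µM final; 0% = mean of DMSO vehicle wells on each plate; positive means more glutamate uptake than control and negative means less.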 As to conditions: MN-1 motor neuron cells, stronger effect = higher value.
Test [11] is described as follows: GFP-Q80 aggregate reduction, neuronal-like cells, cell-based, NGF-treated PC12, GFPQ80 (AID 1614).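 Also: lower means fewer inclusions and 0 means no inclusions at all.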 As to conditions: PC12 NGF-treated GFP-polyQ80 inclusion reduction.
Test [12] is described as follows: 75Q-TubH aggregate inhibition, S. cerevisiae, yeast (AID 1616). As to conditions: S. cerevisiae 75Q-TubH polyglutamine aggregation suppression; stronger effect = higher value.
The target in test [13] is Mitogen-activated protein kinase 7 (Homo sapiens) (UniProt Q13164). Briefly: Gal4-ERK5 driven luciferase induction – cell-based, HTS, primary screen (AID 1508626;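 active = luciferase signal above three times the same-plate solvent-only control wells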;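 also: luciferase driven by Gal4-ERK5 fusion binding five Gal4 sites before minimal TATA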). As to conditions: HeLa Gal4-ERK5 transactivation, 18 h, at 5 µM, stronger effect = higher value.
Chain of Mitogen-activated protein kinase 7 (Homo sapiens) (Q13164 whole entry, looked up, the tested form may be a part): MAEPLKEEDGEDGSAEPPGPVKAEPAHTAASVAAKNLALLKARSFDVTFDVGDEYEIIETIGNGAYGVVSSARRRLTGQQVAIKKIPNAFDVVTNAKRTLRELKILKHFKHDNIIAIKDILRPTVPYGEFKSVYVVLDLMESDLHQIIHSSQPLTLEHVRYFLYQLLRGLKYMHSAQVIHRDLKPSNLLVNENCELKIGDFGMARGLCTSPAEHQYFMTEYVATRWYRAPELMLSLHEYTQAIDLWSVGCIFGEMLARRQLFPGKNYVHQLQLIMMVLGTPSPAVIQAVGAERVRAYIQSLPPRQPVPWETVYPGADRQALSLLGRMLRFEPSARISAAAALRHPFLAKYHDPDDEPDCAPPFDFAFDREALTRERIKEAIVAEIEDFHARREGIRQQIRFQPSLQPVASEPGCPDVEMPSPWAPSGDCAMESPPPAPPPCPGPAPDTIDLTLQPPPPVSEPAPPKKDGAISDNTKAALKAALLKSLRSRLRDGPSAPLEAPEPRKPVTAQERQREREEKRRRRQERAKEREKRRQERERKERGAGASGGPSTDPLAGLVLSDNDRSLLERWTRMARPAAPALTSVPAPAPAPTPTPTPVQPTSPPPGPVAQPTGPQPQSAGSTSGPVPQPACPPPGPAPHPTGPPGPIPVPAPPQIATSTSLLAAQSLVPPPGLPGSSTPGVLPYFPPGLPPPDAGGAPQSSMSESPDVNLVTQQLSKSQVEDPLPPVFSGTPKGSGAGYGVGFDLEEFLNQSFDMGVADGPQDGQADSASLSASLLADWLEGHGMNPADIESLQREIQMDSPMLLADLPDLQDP

Consider `CCC1(c2ccccc2)C(=O)NC(=O)NC1=O`, for which the inhibition in test [1] is 13.6%; in test [2] (at 0.5 µM) it was 3.01% (inactive); in [2] (cisplatin combination, at 0.5 µM), 4.39%; in [2] (cisplatin combination, at 5 µM) it was 0.177%; in [2] (measured here: BGB IC40 combination 0.05 uM, at 0.05 µM), -27.4%; in test [2] (single agent, at 5 µM), 8.07%. Moreover, the inhibition was 1.72% (inactive) in test [3] (at 0.5 µM); 5.8% in test [3] (cisplatin combo, at 5 µM); -18.8% in test [3] (measured here: BGB IC40 combination, at 0.05 µM); -11.9% in [3] (measured here: combination with cisplatin, at 0.5 µM); 10.7% in test [3] (single agent, at 5 µM); -19.2% (inactive) in test [4] (at 0.5 µM). For the same molecule, the inhibition in [4] (measured here: with BGB IC20 combination, at 0.5 µM) is -11.8%; in [4] (measured here: with cisplatin IC20 combination, at 0.5 µM), -24.8%; in [4] (single agent, at 0.05 µM) it was 8.97%; in test [4] (single agent, at 5 µM), -18.2%.

On to `CN1CC[C@]23c4c5ccc(O)c4O[C@H]2[C@H](O)C=CC3[C@H]1C5` (some centres undefined), for which the inhibition in [5] is 2.86%. Moreover, the score in [6] amounted to 1.09. In addition, in [7], the rescue above control is -1.93. The cytochrome c release ratio in test [8] amounted to 1.03. Also, the inhibition of aggregation in test [9] was determined as 32%. Also, the glutamate uptake change in test [10] came out at 6.58%. The same molecule gave an inclusion score in test [11] of 2. The molecule further showed an aggregation suppression score in test [12] of 1.13.

For `CC[C@H]1C(=O)OC[C@@H]1Cc1cccn1C`, the inhibition in test [5] was -1.44%. In test [6], this molecule displayed a score of 1.44. This molecule also displayed a rescue above control in [7] of 2.37. The cytochrome c release ratio in [8] amounted to 0.94. In test [9], the inhibition of aggregation turned out to be 42.5%. Moreover, in test [10], the glutamate uptake change was found to be 10.3%. The inclusion score in test [11] came to 2. In [12], this molecule yielded an aggregation suppression score of 1.24.

Turning to `COc1cc2c(cc1OC)[C@@H]1C(=O)c3ccc4c(c3O[C@@H]1CO2)C[C@H](C(C)C)O4`, in test [13], the luciferase signal was 152 AU (inactive).

For `CC(N)Cc1ccccc1` (centres undefined), the inhibition in test [5] is 18%. Besides, the score in test [6] is 0.93. For the same molecule, in test [7], the rescue above control was -1.93. In addition, in test [8], the cytochrome c release ratio was 0.82. In addition, in [9], the inhibition of aggregation turned out to be 10.2%. The glutamate uptake change in test [10] stood at 31.4%. The same molecule showed an inclusion score in test [11] of 2. The same molecule registered an aggregation suppression score in test [12] of 0.923.

In the case of `CC[C@@H]1[C@@H](O)N2C3C[C@H]1C1C(O)[C@]4(C[C@@H]12)c1ccccc1N(C)[C@@H]34` (some centres undefined), the inhibition in test [5] came out at 7.74%. The score in test [6] was determined as 0.91. In [7], this molecule displayed a rescue above control of -2.66. Also, in [8], the cytochrome c release ratio amounted to 0.89. The inhibition of aggregation in [9] is -46.3%. Further, the glutamate uptake change in [10] was -1.35%. This molecule came in with an inclusion score in test [11] of 2. The molecule further registered an aggregation suppression score in [12] of 1.31.

As usually defined, the inhibition is the change of the read-out against control, counted positive when it falls.
